Measurements taken from article PMC7862700, “An all-to-all approach to the identification of sequence-specific readers for epigenetic DNA modifications on cytosine”.

Assays:
Test in all cases: DAPPL (digital affinity profiling via proximity ligation, sequencing); 10 mM Tris-HCl pH 7.5, 50 mM NaCl, 1 mM DTT, 4% glycerol, room temperature, 30 min; GST-TFs on glutathione beads, 16-mer random dsDNA library, 0.1% formaldehyde crosslink after washing; high values mean tight binding
[1] = biological target: T1, FLI1 (Homo sapiens, UniProt Q01543 1-452); conditions: protein: recombinant; tags: N-terminal GST; dsDNA, one strand shown
T1 sequence: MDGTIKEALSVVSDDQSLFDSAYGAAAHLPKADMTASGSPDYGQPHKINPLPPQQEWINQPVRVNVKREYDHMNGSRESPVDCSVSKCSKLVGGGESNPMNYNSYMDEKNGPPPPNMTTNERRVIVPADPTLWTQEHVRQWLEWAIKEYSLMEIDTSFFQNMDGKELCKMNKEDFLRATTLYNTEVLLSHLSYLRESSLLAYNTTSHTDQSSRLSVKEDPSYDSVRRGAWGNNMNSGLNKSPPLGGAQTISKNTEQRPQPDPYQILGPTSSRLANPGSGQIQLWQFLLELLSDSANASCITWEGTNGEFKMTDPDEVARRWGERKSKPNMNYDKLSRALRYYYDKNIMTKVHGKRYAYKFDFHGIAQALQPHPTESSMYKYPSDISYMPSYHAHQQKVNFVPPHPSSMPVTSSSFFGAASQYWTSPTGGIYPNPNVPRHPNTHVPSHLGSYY
Summary of the method: (§1)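 Pools of DNA-barcoded human transcription factors, expressed in yeast as GST fusions on glutathione beads and combined with a tag-only sample, were incubated with 200 nmole of a 16-mer random double-stranded DNA library. Incubation took 30 min at room temperature in Tris/NaCl/DTT/glycerol buffer and was followed by washing, 0.1% formaldehyde crosslinking, proximity ligation (BsaI/T4 ligase, 1 h, 37 °C), PCR amplification and sequencing on an Illumina NextSeq500. Binding signal is the ratio of a hexamer's read frequency for a factor to its frequency for the tag-only sample.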

[2] = biological target: T2, ELK1 (Homo sapiens, UniProt P19419 1-428); conditions: protein: recombinant; tags: N-terminal GST; dsDNA, one strand shown
T2 sequence: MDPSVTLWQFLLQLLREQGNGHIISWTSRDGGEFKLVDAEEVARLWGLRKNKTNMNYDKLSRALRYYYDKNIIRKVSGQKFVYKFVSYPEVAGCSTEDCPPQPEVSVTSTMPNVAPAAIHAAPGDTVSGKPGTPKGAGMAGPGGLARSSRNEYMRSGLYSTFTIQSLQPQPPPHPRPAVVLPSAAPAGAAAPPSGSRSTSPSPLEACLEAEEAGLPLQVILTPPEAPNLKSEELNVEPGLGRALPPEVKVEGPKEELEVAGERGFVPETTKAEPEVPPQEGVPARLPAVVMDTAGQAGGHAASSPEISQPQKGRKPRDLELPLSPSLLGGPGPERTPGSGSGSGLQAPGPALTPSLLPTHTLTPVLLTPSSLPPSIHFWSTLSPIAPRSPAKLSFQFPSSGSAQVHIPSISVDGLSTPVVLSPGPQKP
Summary of the method: as §1

[3] = biological target: T3, GABPA (Homo sapiens, UniProt Q06546 1-454); conditions: protein: recombinant; tags: N-terminal GST; dsDNA, one strand shown
T3 sequence: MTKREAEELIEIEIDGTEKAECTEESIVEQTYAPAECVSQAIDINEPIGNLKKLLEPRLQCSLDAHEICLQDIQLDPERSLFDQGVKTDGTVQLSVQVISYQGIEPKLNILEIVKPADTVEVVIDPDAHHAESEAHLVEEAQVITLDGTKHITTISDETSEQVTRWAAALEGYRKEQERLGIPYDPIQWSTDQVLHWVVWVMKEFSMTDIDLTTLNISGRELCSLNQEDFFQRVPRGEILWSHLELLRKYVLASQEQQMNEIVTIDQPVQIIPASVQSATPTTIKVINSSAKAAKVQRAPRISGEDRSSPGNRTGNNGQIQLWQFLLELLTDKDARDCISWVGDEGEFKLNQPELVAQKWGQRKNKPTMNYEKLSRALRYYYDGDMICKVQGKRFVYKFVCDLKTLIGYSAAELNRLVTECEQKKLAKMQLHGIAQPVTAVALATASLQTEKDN
Summary of the method: as §1

[4] = biological target: T4, ERG (Homo sapiens, UniProt P11308 1-479); conditions: protein: recombinant; tags: N-terminal GST; dsDNA, one strand shown
T4 sequence: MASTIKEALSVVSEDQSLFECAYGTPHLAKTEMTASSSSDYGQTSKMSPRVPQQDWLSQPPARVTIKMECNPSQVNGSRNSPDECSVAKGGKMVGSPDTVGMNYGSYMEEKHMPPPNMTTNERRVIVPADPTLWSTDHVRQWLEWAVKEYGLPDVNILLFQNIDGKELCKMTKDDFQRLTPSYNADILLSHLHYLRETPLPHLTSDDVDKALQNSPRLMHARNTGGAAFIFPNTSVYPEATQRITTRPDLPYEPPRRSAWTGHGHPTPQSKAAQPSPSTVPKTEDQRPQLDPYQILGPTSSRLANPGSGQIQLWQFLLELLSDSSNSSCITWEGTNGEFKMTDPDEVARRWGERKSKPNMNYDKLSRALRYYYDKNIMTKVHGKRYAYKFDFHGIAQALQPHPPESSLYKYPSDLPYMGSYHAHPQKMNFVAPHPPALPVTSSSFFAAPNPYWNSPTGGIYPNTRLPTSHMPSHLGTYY
Summary of the method: as §1

[5] = biological target: ELF1 (Homo sapiens, UniProt P32519 1-619); conditions: protein: recombinant; tags: N-terminal GST; dsDNA, one strand shown
Summary of the method: as §1

[6] = biological target: T5, EHF (Homo sapiens, UniProt Q9NZC4 1-300); conditions: protein: recombinant; tags: N-terminal GST; dsDNA, one strand shown
T5 sequence: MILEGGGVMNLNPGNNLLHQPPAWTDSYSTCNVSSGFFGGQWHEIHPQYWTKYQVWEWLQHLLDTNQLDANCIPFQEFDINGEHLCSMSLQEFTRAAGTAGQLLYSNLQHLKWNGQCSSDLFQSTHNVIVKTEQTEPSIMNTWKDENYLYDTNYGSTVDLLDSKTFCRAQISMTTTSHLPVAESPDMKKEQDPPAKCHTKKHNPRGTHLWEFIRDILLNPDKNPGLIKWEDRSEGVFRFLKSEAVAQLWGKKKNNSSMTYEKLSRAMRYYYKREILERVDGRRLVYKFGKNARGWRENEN
Summary of the method: as §1

[7] = biological target: SPI1 (Homo sapiens, UniProt P17947 1-270); conditions: protein: recombinant; tags: N-terminal GST; dsDNA, one strand shown
Summary of the method: as §1

[8] = biological target: SPIB (Homo sapiens, UniProt Q01892 1-262); conditions: protein: recombinant; tags: N-terminal GST; dsDNA, one strand shown
Summary of the method: as §1

[9] = biological target: T6, ELK3 (Homo sapiens, UniProt P41970 1-407); conditions: protein: recombinant; tags: N-terminal GST; dsDNA, one strand shown
T6 sequence: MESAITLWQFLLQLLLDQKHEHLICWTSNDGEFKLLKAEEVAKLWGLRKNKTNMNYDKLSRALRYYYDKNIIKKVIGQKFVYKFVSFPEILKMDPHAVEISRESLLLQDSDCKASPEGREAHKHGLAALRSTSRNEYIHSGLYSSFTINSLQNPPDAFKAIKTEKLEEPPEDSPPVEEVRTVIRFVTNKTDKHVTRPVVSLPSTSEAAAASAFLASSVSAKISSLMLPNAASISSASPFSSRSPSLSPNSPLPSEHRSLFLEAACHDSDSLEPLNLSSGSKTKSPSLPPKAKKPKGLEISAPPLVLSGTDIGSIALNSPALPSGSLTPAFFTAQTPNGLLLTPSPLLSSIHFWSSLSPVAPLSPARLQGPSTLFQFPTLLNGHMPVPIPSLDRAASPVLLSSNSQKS
Summary of the method: as §1

[10] = biological target: T7, FEV (Homo sapiens, UniProt Q99581 1-238); conditions: protein: recombinant; tags: N-terminal GST; dsDNA, one strand shown
T7 sequence: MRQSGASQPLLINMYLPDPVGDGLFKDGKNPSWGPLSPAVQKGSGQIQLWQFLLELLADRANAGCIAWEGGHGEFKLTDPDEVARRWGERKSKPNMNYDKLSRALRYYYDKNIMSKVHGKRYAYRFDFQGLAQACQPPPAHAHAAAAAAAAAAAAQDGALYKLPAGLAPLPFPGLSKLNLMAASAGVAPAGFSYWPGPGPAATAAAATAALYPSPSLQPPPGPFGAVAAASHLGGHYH
Summary of the method: as §1

[11] = biological target: ETV5 (Homo sapiens, UniProt P41161 1-510); conditions: protein: recombinant; tags: N-terminal GST; dsDNA, one strand shown
Summary of the method: as §1

[12] = biological target: HSF1 (Homo sapiens, UniProt Q00613 1-529); conditions: protein: recombinant; tags: N-terminal GST; chain copies: 3; dsDNA, one strand shown
Summary of the method: as §1

[13] = biological target: T8, SPIC (Homo sapiens, UniProt Q8N5J4 1-248); conditions: protein: recombinant; tags: N-terminal GST; dsDNA, one strand shown
T8 sequence: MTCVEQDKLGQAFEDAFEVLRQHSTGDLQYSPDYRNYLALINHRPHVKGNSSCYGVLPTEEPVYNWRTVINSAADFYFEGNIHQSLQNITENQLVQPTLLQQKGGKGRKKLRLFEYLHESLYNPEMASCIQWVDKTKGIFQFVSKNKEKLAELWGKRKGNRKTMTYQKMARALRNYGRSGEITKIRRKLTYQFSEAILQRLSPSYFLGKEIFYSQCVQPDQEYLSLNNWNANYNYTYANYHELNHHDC
Summary of the method: as §1

[14] = biological target: ELF4 (Homo sapiens, UniProt Q99607 1-663); conditions: protein: recombinant; tags: N-terminal GST; dsDNA, one strand shown
Summary of the method: as §1

[15] = biological target: T9, ELK4 (Homo sapiens, UniProt P28324-2 1-405); conditions: protein: recombinant; tags: N-terminal GST; dsDNA, one strand shown
T9 sequence: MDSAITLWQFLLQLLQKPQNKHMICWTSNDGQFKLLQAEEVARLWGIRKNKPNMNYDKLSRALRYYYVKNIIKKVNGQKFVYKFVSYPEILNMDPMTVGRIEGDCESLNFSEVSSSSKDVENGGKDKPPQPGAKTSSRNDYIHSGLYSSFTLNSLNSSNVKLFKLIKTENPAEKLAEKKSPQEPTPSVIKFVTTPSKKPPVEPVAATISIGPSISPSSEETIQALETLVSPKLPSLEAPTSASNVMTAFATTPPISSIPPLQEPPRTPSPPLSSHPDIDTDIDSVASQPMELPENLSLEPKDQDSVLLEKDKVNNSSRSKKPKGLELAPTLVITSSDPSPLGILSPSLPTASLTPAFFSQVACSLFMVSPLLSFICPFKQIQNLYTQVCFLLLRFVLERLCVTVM
Summary of the method: as §1

[16] = biological target: T10, ETV2 (Homo sapiens, UniProt O00321 1-342); conditions: protein: recombinant; tags: N-terminal GST; dsDNA, one strand shown
T10 sequence: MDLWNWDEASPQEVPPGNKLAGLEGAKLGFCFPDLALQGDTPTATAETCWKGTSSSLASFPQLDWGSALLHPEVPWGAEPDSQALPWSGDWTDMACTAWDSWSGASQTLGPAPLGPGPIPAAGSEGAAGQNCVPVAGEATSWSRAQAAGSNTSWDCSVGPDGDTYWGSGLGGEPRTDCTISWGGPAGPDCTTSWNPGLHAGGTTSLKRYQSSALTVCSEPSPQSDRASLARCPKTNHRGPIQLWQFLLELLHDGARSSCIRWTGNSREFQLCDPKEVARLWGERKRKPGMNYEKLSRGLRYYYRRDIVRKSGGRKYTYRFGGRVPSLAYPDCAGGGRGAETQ
Summary of the method: as §1

[17] = biological target: T11, ELF3 (Homo sapiens, UniProt P78545 1-371); conditions: protein: recombinant; tags: N-terminal GST; dsDNA, one strand shown
T11 sequence: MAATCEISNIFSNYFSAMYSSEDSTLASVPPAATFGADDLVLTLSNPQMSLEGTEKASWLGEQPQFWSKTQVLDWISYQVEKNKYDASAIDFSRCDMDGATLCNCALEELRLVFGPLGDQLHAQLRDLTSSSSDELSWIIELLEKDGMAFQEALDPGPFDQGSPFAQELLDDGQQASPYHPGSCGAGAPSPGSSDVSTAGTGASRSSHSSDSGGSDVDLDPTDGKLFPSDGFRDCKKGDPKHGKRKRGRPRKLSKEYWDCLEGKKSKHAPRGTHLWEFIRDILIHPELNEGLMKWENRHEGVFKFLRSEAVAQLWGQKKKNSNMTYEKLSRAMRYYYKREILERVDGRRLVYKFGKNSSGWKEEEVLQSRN
Summary of the method: as §1

[18] = biological target: CRX (Homo sapiens, UniProt O43186 1-299); conditions: protein: recombinant; tags: N-terminal GST; dsDNA, one strand shown
Summary of the method: as §1

[19] = biological target: ETV1 (Homo sapiens, UniProt P50549 1-477); conditions: protein: recombinant; tags: N-terminal GST; dsDNA, one strand shown
Summary of the method: as §1

Chain of ELF1 (P32519 whole entry): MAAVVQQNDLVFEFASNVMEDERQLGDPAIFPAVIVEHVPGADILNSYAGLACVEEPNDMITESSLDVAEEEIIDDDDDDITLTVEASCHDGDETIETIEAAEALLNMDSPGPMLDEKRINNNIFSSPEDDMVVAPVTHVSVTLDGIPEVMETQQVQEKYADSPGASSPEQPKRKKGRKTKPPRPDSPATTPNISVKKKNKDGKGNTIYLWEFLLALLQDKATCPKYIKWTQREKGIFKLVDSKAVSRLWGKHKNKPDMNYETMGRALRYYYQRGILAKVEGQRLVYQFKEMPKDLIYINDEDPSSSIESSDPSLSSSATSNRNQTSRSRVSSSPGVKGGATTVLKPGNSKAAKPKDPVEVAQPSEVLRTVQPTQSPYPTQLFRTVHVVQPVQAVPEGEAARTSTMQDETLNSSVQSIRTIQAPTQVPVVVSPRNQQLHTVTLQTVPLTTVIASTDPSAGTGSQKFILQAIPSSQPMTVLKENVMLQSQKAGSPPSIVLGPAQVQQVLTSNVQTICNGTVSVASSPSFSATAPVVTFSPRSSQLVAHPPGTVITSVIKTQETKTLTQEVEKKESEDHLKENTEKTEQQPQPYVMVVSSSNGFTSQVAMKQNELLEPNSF
Chain of HSF1 (Q00613 whole entry): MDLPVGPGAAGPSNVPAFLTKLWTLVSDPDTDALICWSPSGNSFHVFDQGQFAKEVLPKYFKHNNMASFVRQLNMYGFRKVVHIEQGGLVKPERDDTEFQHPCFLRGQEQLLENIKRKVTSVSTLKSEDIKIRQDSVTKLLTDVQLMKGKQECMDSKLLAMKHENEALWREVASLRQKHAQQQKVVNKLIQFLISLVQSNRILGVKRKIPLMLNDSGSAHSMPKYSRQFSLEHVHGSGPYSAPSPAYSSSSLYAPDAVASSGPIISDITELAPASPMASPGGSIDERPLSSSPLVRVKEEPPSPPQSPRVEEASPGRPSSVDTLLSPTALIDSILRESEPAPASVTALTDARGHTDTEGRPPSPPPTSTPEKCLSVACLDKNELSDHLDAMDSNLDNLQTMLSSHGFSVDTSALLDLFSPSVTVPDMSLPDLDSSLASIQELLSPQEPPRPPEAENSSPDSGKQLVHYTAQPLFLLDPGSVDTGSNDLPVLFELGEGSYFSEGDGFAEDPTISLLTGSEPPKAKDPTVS
Chain of ETV1 (P50549 whole entry): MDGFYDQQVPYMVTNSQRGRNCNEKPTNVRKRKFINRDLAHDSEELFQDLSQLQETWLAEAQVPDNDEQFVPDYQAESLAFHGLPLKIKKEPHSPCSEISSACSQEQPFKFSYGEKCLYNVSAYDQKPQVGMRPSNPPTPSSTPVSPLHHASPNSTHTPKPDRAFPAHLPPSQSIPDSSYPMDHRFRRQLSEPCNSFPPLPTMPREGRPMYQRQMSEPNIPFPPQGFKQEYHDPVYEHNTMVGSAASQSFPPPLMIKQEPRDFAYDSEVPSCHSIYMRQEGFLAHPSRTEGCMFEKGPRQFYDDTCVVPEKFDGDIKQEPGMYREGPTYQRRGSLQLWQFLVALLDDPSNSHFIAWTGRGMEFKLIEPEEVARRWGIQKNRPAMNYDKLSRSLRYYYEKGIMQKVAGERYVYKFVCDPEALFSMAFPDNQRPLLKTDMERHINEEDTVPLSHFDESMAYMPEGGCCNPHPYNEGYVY
Chain of CRX (O43186 whole entry): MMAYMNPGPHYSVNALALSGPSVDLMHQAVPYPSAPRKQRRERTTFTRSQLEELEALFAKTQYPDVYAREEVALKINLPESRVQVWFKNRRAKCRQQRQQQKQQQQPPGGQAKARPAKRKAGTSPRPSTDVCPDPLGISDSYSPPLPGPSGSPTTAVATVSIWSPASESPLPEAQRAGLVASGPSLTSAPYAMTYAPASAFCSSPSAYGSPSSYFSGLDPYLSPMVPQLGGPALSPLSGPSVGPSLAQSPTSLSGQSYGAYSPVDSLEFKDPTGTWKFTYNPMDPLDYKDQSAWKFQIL
Chain of ETV5 (P41161 whole entry): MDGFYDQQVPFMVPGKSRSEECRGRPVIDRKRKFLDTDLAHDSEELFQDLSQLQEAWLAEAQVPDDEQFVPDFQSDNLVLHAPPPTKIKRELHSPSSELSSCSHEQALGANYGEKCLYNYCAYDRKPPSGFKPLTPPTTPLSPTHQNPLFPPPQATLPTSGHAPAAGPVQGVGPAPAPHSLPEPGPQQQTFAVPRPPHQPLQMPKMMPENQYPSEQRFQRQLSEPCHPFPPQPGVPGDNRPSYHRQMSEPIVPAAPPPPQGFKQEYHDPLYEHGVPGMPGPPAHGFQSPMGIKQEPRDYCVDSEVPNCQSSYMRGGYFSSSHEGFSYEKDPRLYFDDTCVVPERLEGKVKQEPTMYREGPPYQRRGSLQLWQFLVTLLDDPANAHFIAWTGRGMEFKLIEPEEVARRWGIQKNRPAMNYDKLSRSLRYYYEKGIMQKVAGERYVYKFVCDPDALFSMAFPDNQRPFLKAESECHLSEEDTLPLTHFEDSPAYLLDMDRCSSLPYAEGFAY
Chain of ELF4 (Q99607 whole entry): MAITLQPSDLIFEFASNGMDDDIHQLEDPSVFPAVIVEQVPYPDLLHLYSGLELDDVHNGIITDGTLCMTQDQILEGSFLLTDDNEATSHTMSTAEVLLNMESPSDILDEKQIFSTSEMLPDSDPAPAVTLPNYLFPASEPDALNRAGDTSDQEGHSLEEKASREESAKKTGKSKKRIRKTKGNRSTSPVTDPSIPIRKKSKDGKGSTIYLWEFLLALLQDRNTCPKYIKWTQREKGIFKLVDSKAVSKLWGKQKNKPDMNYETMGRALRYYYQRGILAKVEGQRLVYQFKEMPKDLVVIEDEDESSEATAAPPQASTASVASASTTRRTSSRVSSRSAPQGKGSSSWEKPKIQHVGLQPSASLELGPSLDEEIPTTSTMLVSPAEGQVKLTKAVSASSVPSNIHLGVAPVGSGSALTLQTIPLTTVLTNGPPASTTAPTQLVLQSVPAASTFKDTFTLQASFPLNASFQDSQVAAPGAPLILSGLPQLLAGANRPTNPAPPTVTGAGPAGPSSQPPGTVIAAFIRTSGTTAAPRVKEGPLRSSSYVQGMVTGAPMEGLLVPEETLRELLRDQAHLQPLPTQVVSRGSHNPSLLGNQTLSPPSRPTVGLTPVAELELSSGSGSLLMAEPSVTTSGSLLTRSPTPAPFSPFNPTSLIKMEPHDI
Chain of SPIB (Q01892 whole entry): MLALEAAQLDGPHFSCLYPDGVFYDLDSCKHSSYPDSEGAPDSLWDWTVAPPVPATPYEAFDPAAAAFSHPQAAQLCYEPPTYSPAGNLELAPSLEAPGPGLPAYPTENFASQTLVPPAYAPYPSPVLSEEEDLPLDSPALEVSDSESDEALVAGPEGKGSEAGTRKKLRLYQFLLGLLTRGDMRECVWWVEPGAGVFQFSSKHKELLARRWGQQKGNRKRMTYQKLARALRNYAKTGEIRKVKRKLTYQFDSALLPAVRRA

## CTCTCT
[1]
  binding signal: 1.77 fold enrichment (6-mer frequency, TF over GST control)
[2]
  binding signal: 1.78 fold enrichment (6-mer frequency, TF over GST control)
[3]
  binding signal: 1.56 fold enrichment (6-mer frequency, TF over GST control)
[4]
  binding signal: 1.62 fold enrichment (6-mer frequency, TF over GST control)
[5]
  binding signal: 1.76 fold enrichment (6-mer frequency, TF over GST control)
[6]
  binding signal: 1.66 fold enrichment (6-mer frequency, TF over GST control)
[7]
  binding signal: 1.53 fold enrichment (6-mer frequency, TF over GST control)
[8]
  binding signal: 1.56 fold enrichment (6-mer frequency, TF over GST control)
[9]
  binding signal: 1.49 fold enrichment (6-mer frequency, TF over GST control)
[10]
  binding signal: 1.67 fold enrichment (6-mer frequency, TF over GST control)
[11]
  binding signal: 1.57 fold enrichment (6-mer frequency, TF over GST control)
[12]
  binding signal: 1.69 fold enrichment (6-mer frequency, TF over GST control)
[13]
  binding signal: 1.77 fold enrichment (6-mer frequency, TF over GST control)
[14]
  binding signal: 1.74 fold enrichment (6-mer frequency, TF over GST control)
[15]
  binding signal: 1.74 fold enrichment (6-mer frequency, TF over GST control)
[16]
  binding signal: 1.63 fold enrichment (6-mer frequency, TF over GST control)
[17]
  binding signal: 1.58 fold enrichment (6-mer frequency, TF over GST control)
[18]
  binding signal: 1.5 fold enrichment (6-mer frequency, TF over GST control)
[19]
  binding signal: 1.49 fold enrichment (6-mer frequency, TF over GST control)
